TDP1 block – qHTS Assay for Inhibitors of Tyrosyl-DNA Phosphodiesterase (TDP1). Potency, µM (doses to about 130 µM), without a hit: at the top dose activity change, negative = inhibition, usual class: inhibitors. recombinant TDP1, AlphaScreen DNA substrate cleavage. hit rate 0.28% among 350,000; further: potency means the concentration at half of the fitted maximal effect; nearly all actives have a fitted effect of over 40% in size
Target sequence (Q9NUW8 whole entry, looked up): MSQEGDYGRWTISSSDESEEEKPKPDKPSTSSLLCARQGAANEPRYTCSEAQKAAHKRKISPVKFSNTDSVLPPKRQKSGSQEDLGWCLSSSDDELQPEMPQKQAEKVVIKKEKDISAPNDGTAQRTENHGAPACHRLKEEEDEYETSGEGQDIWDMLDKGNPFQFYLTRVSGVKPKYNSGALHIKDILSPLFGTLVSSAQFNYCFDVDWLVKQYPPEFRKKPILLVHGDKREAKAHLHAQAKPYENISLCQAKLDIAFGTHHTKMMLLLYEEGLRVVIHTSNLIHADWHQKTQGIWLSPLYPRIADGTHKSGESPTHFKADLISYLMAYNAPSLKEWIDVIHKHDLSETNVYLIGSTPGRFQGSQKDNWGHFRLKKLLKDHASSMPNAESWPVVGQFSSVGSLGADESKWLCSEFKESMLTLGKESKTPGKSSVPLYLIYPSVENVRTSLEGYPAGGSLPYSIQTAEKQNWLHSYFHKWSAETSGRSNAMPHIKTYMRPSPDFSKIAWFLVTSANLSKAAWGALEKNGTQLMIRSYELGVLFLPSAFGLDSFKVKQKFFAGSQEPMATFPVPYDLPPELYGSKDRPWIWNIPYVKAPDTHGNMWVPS
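E. coli-derived human Tdp1, 1 nM final. Cpd preinc 15 min RT; substrate 15 nM final, 5 min RT; AS bead mix 10 ug/ml final, 10 min RT. Signal loss = tyrosine-FITC cleavage. No-enzyme wells = max signal.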
DT40 TDP1 no CPT – qHTS for Inhibitors of human tyrosyl-DNA phosphodiesterase 1 (TDP1): qHTS in cells in absence of CPT | DT40 Tdp1-/- hTDP1 cells, no CPT, ATP luminescence, 48 h | Potency, µM (doses to about 46.2 µM), for the others: top-dose activity change, negative = growth inhibition, usual class: inhibitors | hit rate 15% among 420,000 | AID 686978, 2013; further: potency means the concentration at half of the fitted maximal effect; nearly all actives have a fitted effect of over 55% in size
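Camptothecin absent (DMSO only). Human TDP1-complemented DT40 knockout cells, 400 cells/well, 37 °C for minimum 48 hr; ATP measured via CellTiter-Glo, 30 min dark incubation, luminescence.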
CtBP-E1A inh – qHTS Assay for Inhibitors of the CtBP/E1A Interaction; CtBP / adenovirus E1A interaction (AlphaScreen); hit rate 0.49% among 340,000; activity change, % (test concentration not listed); AlphaScreen GST-E1A/His-CtBP binding, 1536-well; hits give low values; AID 651724, 2012; in the data active means activity change below about -65%; inconclusive means mostly about -30% to -63%
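Homogeneous bead-based format: GST-tagged E1A captured on glutathione donor beads, His-tagged CtBP on nickel acceptor beads; compounds precede bead addition by 2 h at 37 °C.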
Six1-Eya2 blk – qHTS Assay for Inhibitors of the Six1/Eya2 Interaction | AlphaScreen GST-Six1/His-Eya2 binding, biochemical; hits give low values | activity change, % (no concentration beside the values) | hit rate 0.56% among 360,000; in the data active means activity change below about -65%; inconclusive means mostly about -30% to -63%
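AlphaScreen with GST-Six1 and His-Eya2 (5X mix: 250 nM and 500 nM), glutathione donor and nickel acceptor beads; buffer 50 mM Tris pH 8.0, 300 mM NaCl, 1 mM TCEP; 1 h at 37 C in the dark.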
IL1B secr inh – qHTS for Inhibitors of Inflammasome Signaling: IL-1-beta AlphaLISA Primary Screen | THP-1 LPS/ATP IL-1B secretion, AlphaLISA, 16 h; hits give low values | hit rate 4.7% among 360,000 | activity change, % at 57.5 µM; in the data active means activity change below about -50%; inconclusive means mostly about -30% to -49%
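Secreted IL-1B measured by AlphaLISA bead assay after 16 h compound exposure of THP-1 cells; compounds (final up to 57.5 uM) added 1 h before LPS (250 ng/mL) and ATP (1.25 mM) stimulation; lower signal means less secretion.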
TDP1 cell CPT – qHTS for Inhibitors of human tyrosyl-DNA phosphodiesterase 1 (TDP1): qHTS in cells in presence of CPT | Potency, µM (series often up to 46.2 µM), for the others: top-dose activity change, negative = growth inhibition, usual class: inhibitors | chicken DT40 Tdp1-/-;hTDP1 cells + 20 nM CPT, ATP luminescence, 48 h | hit rate 12% among 420,000 | AID 686979, 2013; further: potency means the concentration at half of the fitted maximal effect; nearly all actives have a fitted effect of over 55% in size
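Chicken DT40 Tdp1-/- cells stably complemented with human TDP1 were seeded at 400 cells/well in medium containing 20 nM camptothecin, exposed to pin-transferred compounds, and grown at 37 °C for at least 48 hr. Viability was read as ATP luminescence.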
The depositor's hits bear a star; ? = inconclusive; · = no result given; [ ] = another dose, or the depositor's remark. This is a sample that favours compounds with a hit; in the whole collection about 18% have one here. Unless noted, the call rests on the fitted dose curve; in most records, active means well fitted curve in the direction sought with a large enough effect; inconclusive means small, poorly fitted or top-dose-only effect, or another doubt; inactive means no such curve, though single readings can be large; an effect the other way counts as inactive or inconclusive. On the % scale 0 is the no-effect control and ±100 the full control effect.

SMILES | TDP1 block | DT40 TDP1 no CPT | CtBP-E1A inh | Six1-Eya2 blk | IL1B secr inh | TDP1 cell CPT
O=C(NCc1ccco1)c1ccc(=O)[nH]n1 | · | 1% | 6 | -3 | 22 | -28%
CN(C)c1ccc(-c2ccnc3c2CC(C)(C(=O)NCC2CC2)O3)cc1 (centres undefined) | · | 5.2µM* | -27 | -21 | 20 | 5.2µM*
O=C1c2ccccc2-c2cccc(C(=O)N3CCCCC3)c21 | 9% | -9% | -9 | 5 | -19 | -6%
C=CCSc1nn2c(=O)c3ccccc3nc2s1 | -2% | -13% | -21 | -19 | -29 | -17%
CCOc1ccccc1N1CC(c2nc3ccccc3n2CCCOc2ccccc2OC)CC1=O (centres undefined) | -3% | -26% | · | · | · | ?
O=C(O)c1cccc(Nc2ccncc2[N+](=O)[O-])c1 | · | 18µM* | 5 | -10 | -7 | ?
CCc1nc(NCc2cccnc2)c2oc3ccccc3c2n1 | 6% | ? | -6 | -1 | 22 | -25%
COc1ccc(S(=O)(=O)N(C)c2ccc(C(=O)N3CCCC3)cc2)cc1OC | 8% | ? | 4 | 33 | -9 | -23%
Cc1ccc(C)c(NC(NC(=O)c2cccnc2)C(Cl)(Cl)Cl)c1 (centres undefined) | 6% | 26µM* | 11 | 0 | 12 | 23µM*
Clc1ccc(-c2n[nH]c3c2CCC3)c(Cl)c1 | 5% | -9% | 0 | 25 | 3 | -6%
CCCOc1cccc(C(=O)Nc2cccc(NC(=O)c3ccco3)c2)c1 | 2% | ? | -5 | -13 | -19 | ?
CN(c1ccc(F)cc1)S(=O)(=O)c1ccc(Cl)c(C(=O)Nc2ccc3c(c2)CCC3)c1 | -4% | 3.7µM* | 4 | -4 | -17 | 5.2µM*
O=C(Nc1cn(-c2ccccc2)nc1-c1ccc(F)cc1)c1ccccc1 | 3% | 18µM* | -6 | 0 | 10 | 21µM*
CC(C)=CCCC(C)CN1CCC(N2CCC(C(=O)N3CCCC3)CC2)CC1 (centres undefined) | -6% | 16µM* | -1 | -6 | 0 | ?
O=C(Nc1ccc(O)cc1)c1cc2ccccc2c(=O)s1 | · | 16µM* | -15 | -10 | -27 | ?
Cc1nc2nc(CCNS(=O)(=O)c3ccc(Cl)cc3)cn2nc1C | 2% | 13% | 7 | 0 | 9 | -3%
O=C(NCC(c1ccco1)N1CCCCC1)c1ccc(NS(=O)(=O)c2ccc(F)cc2)cc1 (centres undefined) | 4% | ? | 9 | -3 | 13 | -20%
Clc1ccc(NCc2cccnc2)cc1 | · | 2% | 0 | -1 | -7 | -6%
CCc1ccc(S(=O)(=O)/N=C2\C=CC(=O)c3ccccc32)cc1 | 8% | · | · | · | · | ·
O=C1CC[C@@H](O)CCN1CC[C@H](Sc1ccccc1)c1ccccc1 | · | ? | -2 | -3 | 5 | ?
CCCCc1c(C)nc2cc(-c3ccco3)[nH]n2c1=O | 4% | ? | -22 | -26 | -96* | -1%
COc1ccccc1Nc1nnc(SCc2nnc(-c3cc(OC)c(OC)c(OC)c3)o2)s1 | 7% | 21µM* | -10 | -15 | -5 | 21µM*
COc1ccc(C(=O)c2cn(Cc3cccc(C)c3)c3cc4c(cc3c2=O)OCCO4)cc1OC | 7% | 21µM* | · | · | · | ?
CCC(Sc1nc(C)cc(C)n1)C(=O)NC1=NN=C(c2ccc(C)cc2)CS1 (centres undefined) | 6% | ? | -17 | -13 | -14 | ?
CC(C)(C)c1cc(NC(=O)CCl)n(-c2ccccc2)n1 | 0% | 21µM* | -4 | 1 | -93* | ?
SMILES | TDP1 block | DT40 TDP1 no CPT | CtBP-E1A inh | Six1-Eya2 blk | IL1B secr inh | TDP1 cell CPT
C[C@@H]1CN([C@@H](C)CO)C(=O)CCCn2cc(nn2)CO[C@H]1CN(C)S(=O)(=O)c1ccccc1C#N | · | -13% | -5 | 8 | -13 | -19%
Cc1cccc(NC(c2ccccc2C)c2ccc3ccc(C)nc3c2O)n1 (centres undefined) | 12% | 15µM* | · | · | · | ?
O=C(CNc1ccc(Br)cc1)Nc1ccc(S(=O)(=O)N2CCCCC2)cc1 | · | 29µM* | -1 | -4 | 3 | ?
COc1ccccc1-c1ccnc(-n2ncc(C(=O)N[C@H]3CCCCNC3=O)c2C2CC2)n1 | · | 21µM* | · | · | · | ?
O=C(Nc1ccccc1C(=O)Nc1ccc(Cl)cc1)c1cccnc1 | · | 3% | 3 | 1 | ? | 5%
Cc1nc(N2CCN(c3ccccc3O)CC2)c2c(-c3ccccc3)csc2n1 | -13% | 16µM* | -6 | -10 | -62* | ?
CCCN(CCC)C(=O)c1cc(-c2ccc3c(c2)OCO3)nc2ccccc12 | -4% | 15µM* | 1 | 6 | -14 | 15µM*
Cc1cc2c(s1)c1cnn(Cc3ccc(F)cc3)c(=O)c1n2C | 50µM* | · | · | · | · | ·
Cc1ccccc1NC(=S)NCc1ccc2c(c1)cc(C)n2C | 3% | 3.3µM* | -1 | -29 | 33 | 2.9µM*
CC(C)(C)OC(=O)NCCCCCNC(=O)c1ncn(Cc2ccccc2)c1C(=O)NCCCCCNC(=O)OC(C)(C)C | 1% | 16µM* | 2 | -3 | -13 | ?
O=C(CN1C(=O)NC2(CCCC2)C1=O)Nc1ccccc1C(F)(F)F | · | -9% | 6 | -8 | -6 | 5%
CCN(/N=C/C=C/c1ccccc1)c1cc(=O)n(C)c(=O)[nH]1 | -1% | -62% | -21 | -13 | -28 | 1.5µM*
COC(=O)C1CCN(Cc2ccc(C)cc2)CC1 | 0% | -3% | -5 | 14 | 13 | -13%

Screening data from PubChem BioAssay.
